Laboratory results: PubChem BioAssay (Tox21)
Results filed as inconclusive are left out. The source made the active and inactive calls. Unless noted, the call rests on the fitted dose curve; in most records, active means well fitted curve in the direction sought with a large enough effect in the repeat runs; inconclusive means weak or mixed curves; inactive means no such curve, though single readings can be large; an effect the other way counts as inactive or inconclusive.

Legend:
[1] = target: Thyrotropin receptor (Homo sapiens) (UniProt P16473); experiment: qHTS assay to identify small molecule antagonists of the thyroid stimulating hormone receptor (TSHR) signaling pathway (AID 1259385; calls by dose curve; further: nearly all actives have a fitted effect of over 20% in size)
Procedure, shortened: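 TSHR-HEK293 cells were plated and held 18 h at 37C/5% CO2, then given compound plus Ro20-1724 and stimulated with TSH at 1.5 ng/mL final. After 30 min at room temperature, cAMP was detected with cAMP-d2/anti-cAMP-cryptate (1 h) by fluorescence.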

[2] = qHTS assay to identify small molecule agonists of the estrogen receptor alpha (ER-alpha) signaling pathway in the presence of an antagonist - cell viability counter screen (AID 1259386);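 further: series mostly up to about 92 µM; cells exposed to compounds for 22 h at 37 °C before the viability read; nearly all actives have a fitted effect of over 30% in size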
Procedure, shortened: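 The test measures whether compounds kill ER-alpha reporter cells (VM7Luc4E2) under antagonist co-treatment (ICI-182,780, 10.0nM). Fluorescence from CellTiter-Fluor is read after a 22hr exposure.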

[3] = target: Progesterone receptor (Homo sapiens) (UniProt P06401); experiment: qHTS assay to identify small molecule agonists of the progesterone receptor (PR) signaling pathway (AID 1346784; calls by dose curve; further: nearly all actives have a fitted effect of over 30% in size)
Procedure, shortened: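 Fluorescence from LiveBLAzer B/G FRET substrate cleavage (2 hr, RT) reported PR activation in PR-UAS-bla HEK 293T cells treated 16 hr at 37C/5% CO2 with compounds; medium contained 2% charcoal-stripped FBS.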

[4] = target: Progesterone receptor (Homo sapiens) (UniProt P06401); experiment: qHTS assay to identify small molecule antagonists of the progesterone receptor (PR) signaling pathway (AID 1346795; active means well fitted inhibition curve with a large enough effect in the signal ratio in the repeat runs, not every such curve was filed as active; the % refers to the signal ratio)
Procedure, shortened: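 Fluorescence intensity measured 2 hr after adding beta-lactamase FRET substrate to PR-UAS-bla HEK293T cells that had been co-treated 16 hr with compound and 1 nM R5020 (final concentration) in 2% charcoal-stripped FBS.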

[5] = qHTS assay to identify small molecule antagonists of the progesterone receptor (PR) signaling pathway - cell viability counter screen (AID 1346798); further: series mostly up to about 92 µM; nearly all actives have a fitted effect of over 50% in size
Procedure, shortened: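 CellTiter-Glo luminescence; PR-UAS-bla HEK293T, 3,000 cells/well; compound + R5020, 16 hr, 37C/5% CO2; 30 min RT before read.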

[6] = qHTS assay to identify small molecule agonists of the progesterone receptor (PR) signaling pathway - cell viability counter screen (AID 1346799; calls by dose curve; further: nearly all actives have a fitted effect of over 45% in size)
Procedure, shortened: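 In parallel with the beta-lactamase readout, cytotoxicity toward PR-UAS-bla HEK293T cells was measured by CellTiter-Glo luminescence following 16 hr compound incubation in 2% charcoal-stripped FBS medium.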

[7] = qHTS assay to identify small molecule antagonists of the TGF-beta/Smad signaling pathway - cell viability counter screen (AID 1346824); further: nearly all actives have a fitted effect of over 50% in size
Procedure, shortened: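 SBE-bla HEK 293T cells were plated overnight at 37 C, then given compounds in DMSO plus TGF-beta1 (added as 0.25 ng/mL solution) for 5 hr. After the bla read, CellTiter-Glo was added to the same wells and luminescence read after 30 min at room temperature.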

[8] = qHTS assay to identify small molecule agonists of the TGF-beta/Smad signaling pathway - cell viability counter screen (AID 1346829); further: top concentration of the series differs between compounds; nearly all actives have a fitted effect of over 45% in size
Procedure, shortened: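 Tox21 qHTS format: SBE-bla HEK 293T cells treated with DMSO-dissolved compounds for 5 hr; CellTiter-Glo luminescence after 30 min at room temperature.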

[9] = target: Thyrotropin-releasing hormone receptor (Homo sapiens) (UniProt P34981); experiment: qHTS assay to identify small molecule antagonists of the thyrotropin-releasing hormone receptor (TRHR) signaling pathway (AID 1346877; active means well fitted inhibition curve with a large enough effect in the repeat runs, not every such curve was filed as active; further: series mostly up to about 51 µM)
Procedure, shortened: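 Overnight-plated (18 h, 37 °C) HEK293 cells expressing TRHR were dye-loaded 2 h, treated with compound, then stimulated with TRH at 1 nM final. Fluorescence intensity was captured every second for 3 min.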

[10] = target: Thyrotropin-releasing hormone receptor (Homo sapiens) (UniProt P34981); experiment: qHTS assay to identify small molecule agonists of the thyrotropin-releasing hormone receptor (TRHR) signaling pathway (AID 1346891; calls by dose curve;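 further: HEK293 cells expressing TRHR with calcium dye readout; series mostly up to about 58 µM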)
Procedure, shortened: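 Compounds were tested as agonists at 15 concentrations, in triplicate, on TRHR-Hek293 cells; calcium-sensitive dye fluorescence was recorded for 3 min following addition.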

[11] = Human pregnane X receptor (PXR) small molecule agonists, qHTS cell viability counter screen (AID 1346977); further: nearly all actives have a fitted effect of over 50% in size
Procedure, shortened: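 Viability counter screen: CellTiter-Fluor signal in PXR-Luc HepG2 cells, 24hr compound exposure, 37C, 5% CO2.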

[12] = Caspase-3/7 induction in HepG2 cells by small molecules, qHTS assay (AID 1346978); further: nearly all actives have a fitted effect of over 15% in size
Procedure, shortened: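 Wild-type HepG2 cells (2,000/well) were settled 5 h at 37 C, 5% CO2, then exposed to compounds in DMSO for 17 h. Caspase-3/7 activity was read by luminescence 30 min after adding Caspase-Glo 3/7 reagent at room temperature.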

[13] = Caspase-3/7 induction in CHO-K1 cells by small molecules, qHTS cell viability counter screen (AID 1346979); further: nearly all actives have a fitted effect of over 35% in size
Procedure, shortened: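 Viability readout by fluorescence (CellTiter-Fluor) on wild-type CHO-K1 cells exposed for 16hr at 37C and 5% CO2 to compounds delivered in DMSO; reagent incubated 1hr before reading.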

[14] = Caspase-3/7 induction in CHO-K1 cells by small molecules, qHTS assay (AID 1346980); further: nearly all actives have a fitted effect of over 15% in size
Procedure, shortened: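 Wild-type cells were seeded at 1,500 per well and settled 5 hr at 37 C, 5% CO2, then exposed to DMSO-dissolved compounds for 17 hr. Caspase-Glo 3/7 reagent was added, and luminescence was read after 30min at room temperature.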

[15] = Caspase-3/7 induction in HepG2 cells by small molecules, qHTS cell viability counter screen (AID 1346981); further: series mostly up to about 92 µM; nearly all actives have a fitted effect of over 30% in size
Procedure, shortened: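 Treatment of HepG2 cells with DMSO-delivered compounds ran 16 hr at 37 C following a 5-hr pre-incubation of 2,000 cells/well. CellTiter-Fluor fluorescence, read after 1 hr, served as the viability measure in a qHTS format.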

[16] = target: Nuclear receptor subfamily 1 group I member 2 (Homo sapiens) (UniProt O75469); experiment: Human pregnane X receptor (PXR) small molecule agonists, qHTS assay (AID 1346982); further: nearly all actives have a fitted effect of over 35% in size
Procedure, shortened: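 Stable HepG2 line reporting PXR-mediated CYP3A4 expression via luciferase. Treatment: 24 hr with compounds in DMSO at 37 C. Detection: ONE-Glo luminescence.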

[17] = qHTS assay to identify small molecule agonists of the TGF-beta/Smad signaling pathway (AID 1346859; active means well fitted activation curve with a large enough effect in the signal ratio in the repeat runs, not every such curve was filed as active; the % refers to the signal ratio; further: series mostly up to about 77 µM)
Procedure, shortened: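 After overnight seeding, SBE-bla HEK 293T cells are dosed with compounds in DMSO and kept 5 hr at 37 C, 5% CO2. LiveBLAzer-type FRET substrate is then applied for 2 hr at room temperature.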

[18] = target: Nuclear receptor subfamily 1 group I member 2 (Rattus norvegicus) (UniProt Q9R1A7); experiment: Rat pregnane X receptor (rPXR) activation by small molecules, qHTS assay (AID 1346983); settings: rPXR luciferase reporter cells, One-Glo luminescence, 24 h; active compounds read high; further: nearly all actives have a fitted effect of over 20% in size
Procedure, shortened: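 Cell-based rPXR luciferase reporter assay, 2,000 cells per well, rested 5hr at 37 C before compound addition in DMSO, then 24 hr at 37 C. One-Glo reagent was added and luminescence read after 30 min at room temperature.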

[19] = target: Nuclear receptor subfamily 1 group I member 2 (Homo sapiens) (UniProt O75469); experiment: CYP3A4 induction through human pregnane X receptor (PXR) by small molecules, qHTS assay (AID 1346984); further: nearly all actives have a fitted effect of over 40% in size
Procedure, shortened: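 After 24 h at 37C with compound, DPX-2 cells (HepG2, co-transfected PXR response element and CYP3A4 promoter-luciferase) got 3uM final P450-Glo Luciferin-IPA for 3 h; One-Glo luminescence followed.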

[20] = target: Nuclear receptor subfamily 1 group I member 2 (Homo sapiens) (UniProt O75469); experiment: Human pregnane X receptor (PXR) activation by small molecules, qHTS assay (AID 1346985); further: nearly all actives have a fitted effect of over 40% in size
Procedure, shortened: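 DPX-2 cells (HepG2 co-transfected with a PXR response element and a CYP3A4-promoter luciferase construct) were seeded at 2,000 per well, rested 5 hr at 37C, then exposed to DMSO-dissolved compounds for 24 hr. Activation was read as luciferase luminescence.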
On the % scale 0 is the no-effect control and ±100 the full control effect.

Thyrotropin receptor (Homo sapiens), sequence (P16473 whole entry, looked up): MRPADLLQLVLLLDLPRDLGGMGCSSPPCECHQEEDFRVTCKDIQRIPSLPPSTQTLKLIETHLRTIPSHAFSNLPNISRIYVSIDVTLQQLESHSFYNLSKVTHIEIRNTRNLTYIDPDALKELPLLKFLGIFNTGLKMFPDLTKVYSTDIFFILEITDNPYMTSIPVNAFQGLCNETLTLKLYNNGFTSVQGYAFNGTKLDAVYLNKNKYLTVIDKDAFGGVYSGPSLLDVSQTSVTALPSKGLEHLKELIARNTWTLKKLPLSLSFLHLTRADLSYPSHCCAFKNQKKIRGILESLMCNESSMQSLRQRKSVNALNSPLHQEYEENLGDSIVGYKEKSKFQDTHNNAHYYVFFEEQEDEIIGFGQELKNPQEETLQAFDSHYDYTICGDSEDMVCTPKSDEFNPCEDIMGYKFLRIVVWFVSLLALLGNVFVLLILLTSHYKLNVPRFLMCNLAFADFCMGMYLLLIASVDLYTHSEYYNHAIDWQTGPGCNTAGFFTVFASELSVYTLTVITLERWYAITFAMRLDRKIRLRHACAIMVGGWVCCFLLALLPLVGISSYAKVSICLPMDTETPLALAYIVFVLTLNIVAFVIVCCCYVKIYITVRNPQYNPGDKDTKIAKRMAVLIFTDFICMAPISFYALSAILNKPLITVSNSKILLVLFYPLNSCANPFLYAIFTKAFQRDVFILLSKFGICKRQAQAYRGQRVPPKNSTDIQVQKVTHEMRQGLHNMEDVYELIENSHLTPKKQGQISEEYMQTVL
Thyrotropin-releasing hormone receptor (Homo sapiens), sequence (P34981 whole entry, looked up): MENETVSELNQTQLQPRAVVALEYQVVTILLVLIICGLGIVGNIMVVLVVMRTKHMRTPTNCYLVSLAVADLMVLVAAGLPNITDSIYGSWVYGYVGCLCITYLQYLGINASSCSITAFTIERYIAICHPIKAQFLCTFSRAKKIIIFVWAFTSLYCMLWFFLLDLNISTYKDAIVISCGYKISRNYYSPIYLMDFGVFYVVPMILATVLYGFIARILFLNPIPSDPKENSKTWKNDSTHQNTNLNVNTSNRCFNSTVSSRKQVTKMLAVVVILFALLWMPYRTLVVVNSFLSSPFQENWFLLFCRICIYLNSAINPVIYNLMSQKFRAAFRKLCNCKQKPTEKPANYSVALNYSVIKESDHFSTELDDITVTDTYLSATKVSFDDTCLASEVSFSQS
Nuclear receptor subfamily 1 group I member 2 (Homo sapiens), sequence (O75469 whole entry, looked up): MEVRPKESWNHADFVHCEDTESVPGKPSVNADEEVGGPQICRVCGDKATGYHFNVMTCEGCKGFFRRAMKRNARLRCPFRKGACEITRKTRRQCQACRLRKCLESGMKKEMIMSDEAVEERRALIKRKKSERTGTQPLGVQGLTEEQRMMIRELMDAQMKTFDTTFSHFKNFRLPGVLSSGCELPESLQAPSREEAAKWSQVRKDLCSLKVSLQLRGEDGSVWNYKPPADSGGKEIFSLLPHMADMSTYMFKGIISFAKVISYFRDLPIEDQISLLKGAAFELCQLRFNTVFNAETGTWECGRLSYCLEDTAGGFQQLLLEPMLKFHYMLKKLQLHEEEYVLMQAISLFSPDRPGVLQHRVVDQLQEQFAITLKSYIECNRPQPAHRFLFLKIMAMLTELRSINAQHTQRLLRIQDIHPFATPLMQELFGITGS
Progesterone receptor (Homo sapiens), sequence (P06401 whole entry, looked up): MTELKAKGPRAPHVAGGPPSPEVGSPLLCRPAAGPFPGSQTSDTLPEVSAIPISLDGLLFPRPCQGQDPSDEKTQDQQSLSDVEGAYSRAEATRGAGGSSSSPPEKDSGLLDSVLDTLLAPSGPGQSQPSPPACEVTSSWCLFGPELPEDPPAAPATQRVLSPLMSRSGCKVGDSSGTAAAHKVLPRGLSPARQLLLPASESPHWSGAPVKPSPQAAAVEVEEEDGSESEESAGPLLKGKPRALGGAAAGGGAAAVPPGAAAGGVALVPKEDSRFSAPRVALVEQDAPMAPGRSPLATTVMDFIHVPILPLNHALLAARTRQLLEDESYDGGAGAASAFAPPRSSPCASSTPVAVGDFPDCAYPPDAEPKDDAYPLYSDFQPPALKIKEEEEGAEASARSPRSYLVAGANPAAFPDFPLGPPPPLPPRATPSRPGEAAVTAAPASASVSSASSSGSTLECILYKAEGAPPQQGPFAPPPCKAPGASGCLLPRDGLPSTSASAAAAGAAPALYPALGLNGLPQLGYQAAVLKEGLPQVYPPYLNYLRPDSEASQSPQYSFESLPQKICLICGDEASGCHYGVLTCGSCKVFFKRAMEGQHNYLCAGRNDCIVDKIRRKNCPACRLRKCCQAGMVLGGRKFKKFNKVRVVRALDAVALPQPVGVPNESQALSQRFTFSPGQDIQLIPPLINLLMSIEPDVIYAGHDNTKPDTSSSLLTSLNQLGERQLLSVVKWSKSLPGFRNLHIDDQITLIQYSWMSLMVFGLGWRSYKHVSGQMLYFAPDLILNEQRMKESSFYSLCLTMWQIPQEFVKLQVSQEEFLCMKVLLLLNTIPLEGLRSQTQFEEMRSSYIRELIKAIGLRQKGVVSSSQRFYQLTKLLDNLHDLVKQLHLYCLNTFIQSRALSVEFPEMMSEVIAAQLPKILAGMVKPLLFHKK
Nuclear receptor subfamily 1 group I member 2 (Rattus norvegicus), sequence (Q9R1A7 whole entry, looked up): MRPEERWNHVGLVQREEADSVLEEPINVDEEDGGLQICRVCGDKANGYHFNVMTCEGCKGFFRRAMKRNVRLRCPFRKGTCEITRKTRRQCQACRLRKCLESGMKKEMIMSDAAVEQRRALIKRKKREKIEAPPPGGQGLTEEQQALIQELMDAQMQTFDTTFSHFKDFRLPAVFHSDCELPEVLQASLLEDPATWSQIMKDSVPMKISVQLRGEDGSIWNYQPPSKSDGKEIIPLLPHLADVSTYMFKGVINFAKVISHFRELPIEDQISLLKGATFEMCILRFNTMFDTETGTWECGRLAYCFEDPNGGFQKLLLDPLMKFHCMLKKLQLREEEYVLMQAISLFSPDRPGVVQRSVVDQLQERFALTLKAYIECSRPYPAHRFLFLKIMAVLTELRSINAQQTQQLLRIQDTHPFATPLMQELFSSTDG

Cc1ccc([N+](=O)[O-])cc1S(=O)(=O)O
inactive: outcome [1] | Potency [2] | Potency [3] | Potency [4] | outcome [5] | outcome [6] | outcome [7] | outcome [8] | outcome [9] | outcome [10] | Potency [11] | Potency [12] | Potency [13] | outcome [14] | Potency [15] | Potency [16]

N#Cc1ccccc1
inactive: outcome [1] | Potency [2] | Potency [3] | Potency [4] | outcome [5] | outcome [6] | outcome [7] | outcome [8] | outcome [17] | outcome [9] | outcome [10] | Potency [11] | Potency [12] | Potency [13] | outcome [14] | Potency [15] | Potency [16]

CC(C)=CCl
inactive: outcome [1] | Potency [2] | Potency [3] | Potency [4] | outcome [5] | outcome [6] | outcome [7] | outcome [8] | outcome [17] | Potency [11] | Potency [12] | Potency [13] | outcome [14] | Potency [15] | Potency [16]

C=CC(C)CCCC(C)(C)O (stereo unspecified)
inactive: outcome [1] | Potency [2] | Potency [3] | Potency [4] | outcome [5] | outcome [6] | outcome [7] | outcome [8] | Potency [11] | Potency [12] | Potency [13] | outcome [14] | Potency [15] | Potency [16]

CN/C(=C\[N+](=O)[O-])NCCSCc1csc(CN(C)C)n1
inactive: outcome [1] | Potency [2] | Potency [3] | Potency [4] | outcome [5] | outcome [6] | outcome [7] | outcome [8] | outcome [9] | outcome [10] | Potency [11] | Potency [13] | outcome [14] | Potency [15] | Potency [16] | max activation [18] -2.39% | Potency [19] | outcome [20]

CCCCCCC=O
inactive: outcome [1] | Potency [2] | Potency [3] | Potency [4] | outcome [5] | outcome [6] | outcome [7] | outcome [17] | outcome [9] | outcome [10] | Potency [11] | Potency [12] | Potency [13] | outcome [14] | Potency [15] | Potency [16]

O=[N+]([O-])c1ccc2nc[nH]c2c1
inactive: outcome [1] | Potency [2] | Potency [3] | Potency [4] | outcome [5] | outcome [6] | outcome [7] | outcome [8] | outcome [17] | outcome [9] | outcome [10] | Potency [11] | Potency [13] | outcome [14] | Potency [15] | Potency [16]

CN(C)CCOC(=O)COc1ccc(Cl)cc1
inactive: outcome [1] | Potency [2] | Potency [3] | Potency [4] | outcome [5] | outcome [6] | outcome [7] | outcome [8] | outcome [17] | outcome [9] | outcome [10] | Potency [11] | Potency [12] | outcome [14] | Potency [15] | Potency [16] | max activation [18] -3.66% | Potency [19] | outcome [20]
